# Mcl1-Noxa inh: Mcl-1/Noxa interaction inhibition; TR-FRET Mcl-1/Noxa peptide binding, 2 h; inhibition, % at 21.7 µM; actives 1.5% (n = 220,000);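 active = compounds that cut the protein-peptide binding signal by more than 50% relative to plate controls in a single-dose test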;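 note: His-tagged Mcl-1 with rhodamine Noxa BH3 peptide and terbium anti-His antibody; 0% = Mcl-1 plus Noxa peptide wells and 100% = peptide-only wells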
# Target sequence (Q07820 whole entry, looked up): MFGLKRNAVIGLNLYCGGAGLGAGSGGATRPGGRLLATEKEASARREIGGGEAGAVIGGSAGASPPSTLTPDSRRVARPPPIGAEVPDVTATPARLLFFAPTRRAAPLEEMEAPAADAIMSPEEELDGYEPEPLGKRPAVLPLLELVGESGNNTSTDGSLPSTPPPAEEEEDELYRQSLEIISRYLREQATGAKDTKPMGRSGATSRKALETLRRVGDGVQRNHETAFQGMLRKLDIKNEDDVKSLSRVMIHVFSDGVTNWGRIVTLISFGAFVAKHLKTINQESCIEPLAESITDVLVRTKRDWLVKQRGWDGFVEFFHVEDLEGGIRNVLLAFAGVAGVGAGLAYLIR
# Bcl-xL primary: inhibitors of human Bcl-xL; inhibition, % at 10.9 µM; actives 0.7% (n = 320,000); GST-Bcl-xL / FITC-Bim BH3 peptide fluorescence polarization; Q07817;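 active = inhibition above the mean of all tested compounds plus 3 SD, cutoff set per campaign, cut at about 30% in these data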;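 note: 0% = DMSO wells and 100% = unlabeled Bim-BH3 peptide competitor; inhibitors lower millipolarization by displacing the labeled peptide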
# Target sequence (Q07817 whole entry, looked up): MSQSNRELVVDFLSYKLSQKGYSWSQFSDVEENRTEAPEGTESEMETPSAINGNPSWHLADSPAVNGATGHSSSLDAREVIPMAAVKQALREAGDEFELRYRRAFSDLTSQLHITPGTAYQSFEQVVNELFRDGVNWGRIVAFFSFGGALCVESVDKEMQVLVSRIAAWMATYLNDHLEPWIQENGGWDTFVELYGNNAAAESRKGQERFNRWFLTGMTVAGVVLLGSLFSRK
# MCL1-BIM inh: disrupts human MCL1 binding to BIM-BH3 peptide | AID 2057 | actives 0.68% (n = 320,000) | inhibition, % at 10.9 µM | GST-MCL1 / FITC-Bim-BH3 fluorescence polarization;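 active = inhibition above the mean inhibition of all tested compounds plus 3 SD, set per campaign, cut at about 40% in these data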;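 note: 0% = DMSO wells and 100% = unlabeled Bim-BH3 peptide control; higher means more loss of mP so more displacement of Bim peptide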
# Mcl-1 Bim block: disrupts Bim peptide binding to human Mcl-1; Q07820; Bead-based flow cytometry, Bim peptide-Mcl-1 binding; inhibition, % at 10 µM; actives 0.1% (n = 190,000); in the data active = inhibition above about 40%;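 note: 0% = no compound tracer wells and 100% = peptide blocker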
# GLD-1 RNA inh: GLD-1-TGE RNA interaction inhibition (C. elegans); AID 2280; inhibition, % at 5.96 µM; actives 0.44% (n = 320,000); purified GLD-1 + fluorescein TGE RNA, fluorescence polarization;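 active = percent inhibition above a per-plate cutoff, the plate mean of test compounds plus 3 SD, cut at about 30% in these data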;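 note: 0% = DMSO wells with GLD-1 and probe and 100% = wells lacking GLD-1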
# Mcl1 Bid PPI: Mcl-1/Bid interaction inhibition. TR-FRET Mcl-1/Bid-Dy647 peptide binding, 1536-well. inhibition, % at 21.7 µM. actives 0.97% (n = 220,000);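 active = compounds that cut the binding signal by more than half at the single screening dose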;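 note: His-tagged Mcl-1 with europium anti-His antibody binding Bid BH3 peptide; 0% = Mcl-1 plus peptide wells and 100% = peptide-only wells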
# Bcl-xL conf: Bcl-xL (human) inhibition, MCL1 counter-screen confirmation. actives 54% (n = 1,700). shares compounds with MCL1-BIM inh. inhibition, % at 10.9 µM. GST-Bcl-xL / FITC-Bim BH3 peptide FP binding;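 active = inhibition above a cutoff equal to the mean inhibition of all tested compounds plus 3 SD, cut at about 30% in these data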;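 note: 0% = DMSO wells and 100% = unlabeled Bim BH3 control peptide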
# MCL1 BIM confirm: confirmation of human MCL1 and BIM-BH3 interaction inhibitors; shares compounds with MCL1-BIM inh; GST-MCL1 / FITC-Bim-BH3 fluorescence polarization; inhibition, % at 10.9 µM; actives 61% (n = 1,700); AID 2168;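 active = inhibition above the average of all tested compounds plus 3 SD, cut at about 40% in these data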;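 note: 0% = DMSO wells and 100% = unlabeled Bim-BH3 control peptide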
# * marks the source's active call; other numbers are inactive results; i = inactive; x = not tested or not shown; + = active, no number; ! = not active in a repeat. This is a sample that favours compounds with a hit; in the whole collection about 2.3% have one here.
SMILES,Mcl1-Noxa inh,Bcl-xL primary,MCL1-BIM inh,Mcl-1 Bim block,GLD-1 RNA inh,Mcl1 Bid PPI,Bcl-xL conf,MCL1 BIM confirm
O=C(Cn1c(=O)n(Cc2ccco2)c(=O)c2c3c(sc21)CCCCC3)c1ccccc1,41,26,43*,-4,-11,-18,20,32
CCn1nc(-c2ccccc2)c2nc3ccccc3nc21,7,88*,101*,-2,15,-10,137*,140*
O=c1oc2ccccc2nc1/C=C(O)/C=C/c1ccc(F)cc1,22,-14,-34,-2,-5,-48,x,x
COc1ccccc1CNCc1cc(OC)c(OC)c(OC)c1,6,-3,3,2,-3,17,x,x
O=C1NC(=S)S/C1=C/c1ccc(N2CCOCC2)o1,i,47*,65*,12,12,-54,39*,32
Cc1cccc(C(=O)N=c2c(C#N)cc3c(=O)n4cccc(C)c4nc3n2Cc2ccco2)c1,86*,43*,64*,0,21,0,38*,32
CCOc1ccc(CC(=O)NNC(=S)NC)cc1,14,10,8,x,4,-54,x,x
Cc1cccc(NC(=O)CN2C(=O)S/C(=C\c3ccc(O)c([N+](=O)[O-])c3)C2=O)c1,21,11,0,1,-5,-43,x,x
CCc1ccc(N2C(=O)CN(Cc3cc(OC)c(OC)c(OC)c3)C2=S)cc1,6,5,2,-3,12,-5,x,x
Cc1nc2ncnn2c(C)c1CCC(=O)N1CCc2ccccc2C1,7,3,-2,-1,2,2,x,x
CC(C)(C)OC(=O)NCCCC1=CC2=CC(=O)C(C)(OC(=O)C3CCCC3)C(=O)C2=CO1 (stereo unspecified),x,65*,74*,x,79*,x,48*,66*
CCCCN(C(=O)c1cc(-c2ccco2)nc2ccccc12)c1c(N)n(CCCC)c(=O)[nH]c1=O,x,21,45*,x,15,x,17,31
O=C(Nc1ccc(S(=O)(=O)N2CCN(Cc3ccccc3)CC2)cc1)c1cnccn1,12,8,12,-1,-2,-9,x,x
O=C(C[n+]1cc(Br)cc2ccccc21)c1ccc(Cl)cc1,x,84*,86*,x,-36,x,23,35
COc1cccc(/C=N/NC(=O)c2ccc(CN3c4cccc5cccc(c45)S3(=O)=O)cc2)c1,-2,2,-6,-3,8,0,x,x
O=C1/C(=C/c2cccc(F)c2)Oc2cc(O)ccc21,x,75*,66*,x,70*,x,83*,98*
CC(C)OC(=O)c1cc(=O)[nH]c2ccccc12,12,5,3,2,-1,7,x,x
COc1cc(/C=N/Nc2ccc(S(N)(=O)=O)cc2[N+](=O)[O-])cc(OC)c1O,48,20,22,x,4,3,x,x
CN1CCc2c(sc(N)c2C(N)=O)C1,4,60*,65*,0,7,-69,22,7
COc1ccc(CCNc2nc(C)c(C(C)=O)s2)cc1OC,x,6,4,x,-6,x,x,x
CCN1/C(=C/c2ccc3cc(C)ccc3[n+]2CC)Sc2cc(C)c(C)cc21,12,x,x,30,x,-28,x,x
Cc1ccc(C(=O)N2CCN(Cc3ccc4c(c3)OCO4)CC2)cc1S(=O)(=O)N1CCOCC1,-20,5,10,x,1,-30,x,x
CCCOc1ccc(/C=C/C(=O)O)cc1OC,8,5,-2,-1,2,-8,x,x
C/C(=N/OC(=O)c1ccc(C)cc1)c1cccs1,2,6,14,-1,-7,-32,x,x
O=[N+]([O-])c1cccc(C(=S)N2CCN(c3ccc(F)cc3)CC2)c1,26,38*,51*,-5,20,-14,22,14
SMILES,Mcl1-Noxa inh,Bcl-xL primary,MCL1-BIM inh,Mcl-1 Bim block,GLD-1 RNA inh,Mcl1 Bid PPI,Bcl-xL conf,MCL1 BIM confirm
CN1CCc2cc3c(c4c2[C@H]1[C@H](O)c1ccccc1-4)OCO3,35,111*,124*,3,48*,-5,61*,80*
Nc1c(C(=O)C2CC2)sc2nc(-c3cccs3)cc(C(F)(F)F)c12,-32,11,72*,-5,-36,-23,13,-17
Cc1cccc(N2CSC3=C(C#N)C(c4ccc(C)o4)CC(=O)N3C2)c1 (stereo unspecified),107*,10,54*,-11,1,71*,5,35
COc1ccc(-c2nnc(N)s2)cc1,4,1,9,-7,4,-21,x,x
O=S(=O)(NCc1ccco1)c1ccc(Cl)s1,x,x,x,x,6,x,x,x
COc1ccc(/C=C(\NC(=O)c2ccccc2)C(=O)NCc2ccco2)cc1,x,5,-1,x,5,x,x,x
O=[N+]([O-])c1ccc(/C=C/C2=NN(c3ccccc3)C(c3ccco3)C2)cc1 (stereo unspecified),4,67*,67*,x,-20,-13,93*,109*
CC(=O)c1cc(-c2ccccc2)n(CC(=O)N2CCN(C3CCCC3)CC2)c1C,-15,45*,55*,-3,15,-32,19,24
O=C(O)Cc1ccc(N=Nc2c(O)c(C(=O)O)cc3ccccc23)cc1,23,26,43*,x,6,-2,37*,70*
O=C(NC(=S)N1CCCCCC1)c1ccc(Cl)cc1Cl,-4,2,43*,-5,-7,-2,11,6
O=C1CN(C(=O)NCCC(=O)NC2CCCCC2)c2ccccc2N1,x,8,69*,x,7,x,3,-8
O=C(O)CC1S/C(=N/N=C/c2ccc(-c3ccc(Cl)c([N+](=O)[O-])c3)o2)NC1=O (stereo unspecified),24,19,41*,0,3,-57,12,37
CC(C)=C1C(=O)NN(c2cccc(Cl)c2)C1=O,19,4,-14,-7,4,-38,x,x
COC(=O)c1cc(Br)ccc1NC(=O)Nc1ccc(C)cc1,x,8,5,x,-7,x,x,x
CCOC(=O)c1c(-n2c(C)cc(C=O)c2C)sc2c1CCCC2,2,-3,-1,-1,6,-50,x,x
Cc1ccc(-c2c3c([nH]c(=S)c2C#N)CCCC3)o1,74*,27,43*,2,1,-26,25,20
CCN1CCc2nc3sc(C(=O)Nc4cccnc4Cl)c(N)c3cc2C1,x,46*,54*,x,28,x,10,-3
CSc1ccc(C2C(C#N)=C(N)Oc3cc4c(cc32)OCO4)cc1 (stereo unspecified),10,7,43*,0,-1,-24,3,7
O=c1oc(-c2cccnc2)nc2ccccc12,4,0,-7,0,3,8,x,x
